Assay outcomes deposited in PubChem by National Center for Advancing Translational Sciences (NCATS).
NPSR antag: qHTS Assay for Antagonists of the Neuropeptide S Receptor: cAMP Signal Transduction; Potency, µM (series often up to 38.3 µM), for the others: at the top dose activity change, negative = inhibition, actives largely listed as inhibitors; CHO-NPSR cells, cAMP TR-FRET, antagonist mode; 220,000 compounds, 1% hits; AID 1461, 2008; Q6W5P4; note: potency is the fitted concentration of half-maximal effect; nearly all actives have a fitted effect of over 50% in size
Coupling enz: qHTS Assay for Inhibitors of Fructose-1,6-bisphosphate Aldolase from Giardia Lamblia: Coupling assay counterscreen; coupling enzyme system counterscreen, AmpLite Red fluorescence; activity change, negative = inhibition, % at 58.2 µM, hits read low; 290,000 compounds, 0.67% hits; AID 2472, 2010; in the data active = activity change below about -30%
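First, compound is pin-transferred into glyceraldehyde-3-phosphate coupling-enzyme reagent at 57.5 uM final and held 10 min at RT. Next, substrate, coupling system and AmpLite Red are added. After 20 min RT, fluorescence (525/598 nm) is read.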
JMJD2E inh: qHTS Assay for Inhibitors of Human Jumonji Domain Containing 2E (JMJD2E) | Lysine-specific demethylase 4E (Homo sapiens), B2RXH2 | JMJD2E catalytic domain, FDH-coupled NADH fluorescence (FDH is formaldehyde dehydrogenase) | Potency, µM (series often up to 57.1 µM), inactives show at the top dose activity change, negative = inhibition, most hits filed as inhibitors | 230,000 compounds, 1.6% hits | AID 2147, 2009; active = well fitted inhibition curve with a large enough effect, not every such curve was filed as active; inconclusive = small, poorly fitted or top-dose-only effect, or another doubt; inactive = no such curve, though single readings can be large or run the other way;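 note: potency is the fitted concentration of half-maximal effect; 0% = wells with enzyme and -100% = buffer wells without enzyme; nearly all actives have a fitted effect of over 50% in size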
RGS12 GoLoco inh: qHTS Assay for Inhibitors of RGS12 GoLoco Motif Activity (Red Fluorophore); Gai1:RGS12 GoLoco peptide FP, rhodamine, 10 min; Potency, µM (series often up to 61.6 µM), without a hit: top-dose activity, negative = inhibition, hits mostly inhibitors; 230,000 compounds, 0.44% hits; active = well fitted inhibition curve with a large enough effect, not every such curve was filed as active; inactive = no such curve, though single readings can be large or run the other way; note: potency is the fitted concentration of half-maximal effect; nearly all actives have a fitted effect of over 30% in size
Sfp inh: qHTS Assay for Inhibitors of Bacillus subtilis Sfp phosphopantetheinyl transferase (PPTase) | 4'-phosphopantetheinyl transferase ffp (Bacillus subtilis), Q9F4F7 | Biochemical Sfp PPTase activity, qHTS | Potency, µM, for the others: largest response in the series, negative = inhibition, actives largely listed as inhibitors | 310,000 compounds, 3.5% hits;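 note: the enzyme is Sfp with the accession as filed and its product quenches rhodamine fluorescence; potency is the fitted concentration of half-maximal effect; 0% = enzyme reaction without inhibitor and -100% = no enzyme wells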
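With Hepes-Na pH 7.6 buffer containing 10 mM MgCl2, Sfp (15 nM) modified BHQ-2-YbbR (12.5 uM) using rhodamine-CoA (5 uM). Two reads 30 minutes apart at 525/598 nm yielded each well's rate.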
ALDH1A1 block: qHTS Assay for Inhibitors of Aldehyde Dehydrogenase 1 (ALDH1A1); Aldehyde dehydrogenase 1A1 (Homo sapiens), P00352; Purified ALDH1A1, NADH fluorescence, propionaldehyde substrate; Potency, µM (top dose mostly 75.3 µM), for the others: top-dose activity, negative = inhibition, usual class: inhibitors; 220,000 compounds, 7.3% hits; active = well fitted inhibition curve with a large enough effect, not every such curve was filed as active; inconclusive = small, poorly fitted or top-dose-only effect, or another doubt; inactive = no such curve, though single readings can be large or run the other way;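 note: potency is the fitted concentration of half-maximal effect; plate controls were no enzyme wells and a reference inhibitor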
Target sequence (P00352 whole entry, looked up): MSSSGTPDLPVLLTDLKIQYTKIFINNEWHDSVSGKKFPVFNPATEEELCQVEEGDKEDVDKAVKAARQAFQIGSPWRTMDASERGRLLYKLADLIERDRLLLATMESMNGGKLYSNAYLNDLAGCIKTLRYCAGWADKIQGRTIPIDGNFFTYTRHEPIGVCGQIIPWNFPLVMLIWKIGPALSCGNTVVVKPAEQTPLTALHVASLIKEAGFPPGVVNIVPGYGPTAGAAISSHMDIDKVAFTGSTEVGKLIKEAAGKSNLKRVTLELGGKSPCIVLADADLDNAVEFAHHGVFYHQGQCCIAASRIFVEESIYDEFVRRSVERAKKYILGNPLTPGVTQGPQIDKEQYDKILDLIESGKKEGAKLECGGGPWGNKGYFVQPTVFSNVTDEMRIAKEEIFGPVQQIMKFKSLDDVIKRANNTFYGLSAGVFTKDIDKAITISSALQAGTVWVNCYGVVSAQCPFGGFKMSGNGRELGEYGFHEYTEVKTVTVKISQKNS
Active calls of the source: *; ? = inconclusive; · = not tested or not shown; ! = repeats disagree; [ ] = another dose, or the depositor's remark. Compounds with a hit are over-represented: about 8.5% of the library has one in this group of screens. Unless noted, calls come from the whole dose curve; as a rule, active = well fitted curve in the direction sought with a large enough effect; inconclusive = small, poorly fitted or top-dose-only effect, or another doubt; inactive = no such curve, though single readings can be large; an effect the other way counts as inactive or inconclusive. Unless noted, % is set by controls: 0 for no effect and ±100 for the full control effect.

SMILES | NPSR antag | Coupling enz | JMJD2E inh | RGS12 GoLoco inh | Sfp inh | ALDH1A1 block
O=C(N/N=C/C1C(=O)NC(=S)N(c2ccccc2)C1=O)c1cc(Br)c(O)c(Br)c1 (stereo unspecified) | -17% | 2 | 22µM* | -19% | -13% | 13µM*
Cn1c(NN=O)nc2ccccc21 | 40% | -11 | 6% | 7% | 40µM* | ?
COC1=C[C@H]2C3=C([C@H]2C1=O)[C@H](NC(C)=O)CCc1cc(OC)c(OC)c(OC)c13 | · | 1 | 5%[25.5 µM] | 7%[21.6 µM] | 27% | 5%[20.9 µM]
C[N+]1(C)CCN(c2ccccc2)CC1 | -5% | 0 | -26% | 28µM*! | 19% | 5%
CC(Cc1cccc(C(F)(F)F)c1)NCCCc1ccccc1 (stereo unspecified) | · | · | · | -4% | -1% | -12%
c1ccc(C2CO2)cc1 (stereo unspecified) | · | · | · | 0% | · | 6%
CCCC[N+](=O)[O-] | · | · | · | 3% | · | ?
C=CCc1c(C)[nH]c(=S)c(C#N)c1C | -12%[46.1 µM] | -1 | ? | -19% | 10µM* | 4.5µM*
COCc1cc(C)c(C#N)c(=S)[nH]1 | -5%[46.1 µM] | -3 | 0% | -29% | 10µM* | ?
CC(=O)N1CC[N+](C)(C)CC1 | · | 6 | 11µM* | -35% | 0% | -2%
O=C(O)[C@@H](Br)[C@H](Br)C(=O)O | · | · | · | 4%[14.2 µM] | · | 15%[13.5 µM]
COc1cc(/C=C2\C(=O)NC(=O)N(c3ccc(C)cc3)C2=O)cc(OC)c1O | -31% | -29 | ? | 36% | 35µM* | ?
OC12C3C4CC5C6C4C1C6C(C53)N2CCc1cccc(F)c1 (stereo unspecified) | · | -3 | · | · | 7% | ·
CCCN1CCc2cccc3c2C1Cc1ccc(O)c(O)c1-3 (stereo unspecified) | 0%[46.1 µM] | · | ? | 22% | 56µM* | ?
CCc1ccccc1N1C(=O)NC(=O)/C(=C\c2cc(C)n(C)c2C)C1=O | -1% | 2 | -23% | 13% | 3% | -11%
CSc1ncc(/C=C2/C(=O)NC(=O)N(c3ccc(C)cc3)C2=O)cn1 | -24% | 4 | ? | 1% | 45µM* | ?
C[C@@H]1CC[C@@]2(OC1)O[C@H]1[C@@H](O)[C@H]3[C@@H]4CC[C@H]5C[C@@H](O[C@@H]6O[C@H](CO)[C@H](O[C@@H]7O[C@H](CO)[C@@H](O)[C@H](O[C@@H]8OC[C@@H](O)[C@H](O)[C@H]8O)[C@H]7O[C@@H]7O[C@H](CO)[C@@H](O)[C@H](O[C@@H]8O[C@H](CO)[C@@H](O)[C@H](O)[C@H]8O)[C@H]7O)[C@H](O)[C@H]6O)[C@H](O)C[C@]5(C)[C@H]4CC[C@]3(C)[C@H]1[C@@H]2C | · | · | · | -19% | · | 20µM*
O=C1NC(=S)NC(=O)C12C(c1ccc(F)cc1)NC(=S)NC2c1ccc(F)cc1 (stereo unspecified) | -8%[46.1 µM] | 4 | 3% | -1% | 40µM* | -6%
CCN1C(=O)NC(=O)/C(=C\c2cn(CC(=O)O)c3ccccc23)C1=O | · | -1 | · | · | 2% | ·
O=C(O)CBr | · | · | · | 1% | · | -13%
O=C(Cc1ccccc1)N1CCN(C2CCCC2)CC1 | 6%[46.1 µM] | -2 | ? | -10% | 89µM* | ?
CCCCOCC1CO1 (stereo unspecified) | · | · | · | -6% | · | -4%
CN(C)C(Cc1ccccc1)C(=O)c1ccc(-c2ccccc2)cc1 (stereo unspecified) | -11%[46.1 µM] | -2 | -8% | 17% | -10% | ?
C=CCN1C(=O)/C(=C/c2cc(C)n(-c3ccccn3)c2C)C(=O)NC1=S | -29% | 6 | -1% | 40% | ? | ?
CCCCC/C=C\C/C=C\C/C=C\C/C=C\CCCC(=O)NC1CC1 | · | 0 | · | -2% | -10% | ?
SMILES | NPSR antag | Coupling enz | JMJD2E inh | RGS12 GoLoco inh | Sfp inh | ALDH1A1 block
O=C(Cc1ccccc1)N1CCN(Cc2c[nH]c3ccccc23)CC1 | 3%[46.1 µM] | -1 | -17% | -14% | 0% | 25µM*
CCOC(=O)c1c(C)n(Cc2ccc3c(c2)OCO3)c2ccc(O)cc12 | -26%[46.1 µM] | 1 | -22% | -5% | -10% | -6%
CCSC(=O)Cl | · | · | · | 3% | · | ?
CC(=O)[C@H]1CC[C@H]2C3CC[C@H]4C[C@](C)(O)CC[C@]4(C)C3CC[C@]12C (stereo partly specified) | · | -2 | · | · | 2% | ·
CN(C)C1C(=O)C(C(N)=O)=C(O)[C@@]2(O)C(=O)C3=C(O)c4c(O)cccc4[C@@](C)(O)C3[C@H](O)C12 (stereo partly specified) | · | -10 | 2µM* | -19% | 56µM* | 7.1µM*
CC1CCCCC1NC(=O)Cn1nnc2ccccc2c1=O (stereo unspecified) | 4% | 0 | -7% | 1% | 15% | ?
CCOc1c(P(=S)(N(C)C)N(C)C)c(C)nn1-c1ccccc1 | -14%[46.1 µM] | -1 | -2% | 15% | 11% | 3%
O=C(CCN1CC2CCC(CC2)C1)c1cccs1 | · | · | · | 4%[14.2 µM] | · | 0.071µM*
COc1ccc(CCNCc2ccc(Br)cc2)cc1OC | · | 1 | · | · | -21% | ·
C=C1C([C@@]2(C)C(OC(C)=O)CC(=O)O[C@@](C)(COC(C)=O)C2CC(=O)OC)C(OC=O)C(OC(=O)C(OC(C)=O)C(C)CC)[C@]2(C)C(c3ccoc3)CC(=O)C12O (stereo partly specified) | · | -1 | -8% | 3% | 11% | -2%
O=C1NC(=O)C(=Cc2csc3ccccc23)C(=O)N1 | 35% | 1 | ? | 4% | 18µM* | 10µM*
CCOc1ccc(-n2nc3c(=S)[nH]nc(C)c3c2C)cc1 | 6.3µM* | 3 | 2% | 6% | 25% | 5%
O=C(O)C[O][Sb][O]CC(=O)O | · | · | · | 5%[14.2 µM] | · | 11%[13.5 µM]
Cc1cccc(N)c1C | · | · | · | 2% | · | -5%
CC1=NN(c2ccccc2)C(=O)/C1=C/c1c(O)[nH]c(=S)[nH]c1=O | -11%[46.1 µM] | 7 | -16% | 21% | 50µM* | ?
O=C1NC(=O)N(Cc2cccs2)C(=O)/C1=C/c1ccc(N2CCOCC2)cc1 | 3% | 5 | ? | 116% | 50µM* | 7.1µM*
Nc1c([N+](=O)[O-])ccc(Oc2ccccc2)c1Cl | · | -7 | · | · | -18% | ·
CCCCC/C=C\C/C=C\C/C=C\C/C=C\CCCC(=O)OC(CO)CO | · | -2 | -2% | -18% | 25% | 22µM*!
CN[C@H]1C[C@H]2O[C@@](C)([C@H]1OC)n1c3ccccc3c3c4c(c5c6ccccc6n2c5c31)C(=O)NC4 | 6.3µM* | 0 | ? | 16% | -13% | -8%
CCOc1ccccc1N=C1SCCCN1C | -12%[46.1 µM] | 1 | -12% | 3.5µM* | -12% | 5%
CCOC(=O)c1c(C)n(Cc2ccco2)c2ccc(O)cc12 | -22%[46.1 µM] | 0 | -16% | 15% | 45µM* | 4µM*
C=C(C)[C@@]12OC3(c4ccccc4)O[C@@H]1[C@@H]1[C@@H]4O[C@]4(CO)[C@@H](O)[C@]4(O)C(=O)C(C)=C[C@H]4[C@@]1(O3)[C@H](C)[C@H]2OC(=O)/C=C/C=C/c1ccccc1 | · | -7 | · | · | 0% | ·
O=C(CCl)c1ccc(Oc2ccc(C(=O)CCl)cc2)cc1 | · | · | · | · | 50µM* | ·
